Source: PubChem BioAssay
A selection: hits, their analogues and other compounds. The true share with any hit is near 28%.
CYP2C9 act: increases human cytochrome P450 2C9 activity; P11712; recombinant CYP2C9, luciferin-H conversion, luminescence; hits give high values; factor 1 = untreated enzyme, 0 = blocked; activation factor at 5 µM; 96,000 compounds, 1.4% hits; AID 1024;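 active means activation factor of 2 or more for CYP2C9 at a 5 µM dose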;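 further: 0 = sulfaphenazole-blocked wells and 1 = vehicle-only wells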
CYP2C19 act: cytochrome P450 2C19 (human) activation; P33261; recombinant CYP2C19, luciferin-H EGE luminescence; hits give high values; 0 = fully inhibited enzyme, 1 = untreated enzyme; activation factor at 5 µM; 96,000 tested, under 10 active;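 active means activation factor of at least 2 at 5 µM in the primary screen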;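 further: 0 = wells with 2.5 mM tranylcypromine and 1 = vehicle-only wells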
Target sequence (P33261 whole entry, looked up): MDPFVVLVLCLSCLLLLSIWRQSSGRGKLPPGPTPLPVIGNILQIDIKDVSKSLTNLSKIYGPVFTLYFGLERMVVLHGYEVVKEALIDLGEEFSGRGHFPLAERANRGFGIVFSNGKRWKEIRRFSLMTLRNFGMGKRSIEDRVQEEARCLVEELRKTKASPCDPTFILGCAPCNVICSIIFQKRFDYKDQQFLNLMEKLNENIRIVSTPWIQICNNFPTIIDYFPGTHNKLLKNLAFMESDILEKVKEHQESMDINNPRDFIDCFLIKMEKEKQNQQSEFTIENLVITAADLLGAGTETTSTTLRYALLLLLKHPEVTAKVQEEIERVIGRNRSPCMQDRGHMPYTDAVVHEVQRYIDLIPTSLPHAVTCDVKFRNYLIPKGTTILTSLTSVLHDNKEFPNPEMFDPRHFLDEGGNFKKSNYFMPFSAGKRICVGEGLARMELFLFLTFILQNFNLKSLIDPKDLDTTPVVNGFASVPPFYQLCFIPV
CYP2C9 inh: inhibitors of human CYP2C9; 96,000 compounds, 20% hits; CYP2C9 Supersomes, luciferin-H conversion, luminescence; inhibition, % at 5 µM; P11712;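 active means blocking of liver enzyme CYP2C9 beyond about 50% at 5 µM, limit read from the data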
Mac1 fbg enh: increases human CD11b/CD18 adhesion to fibrinogen | activation, % at 10 µM | K562 CD11b/CD18 adhesion to fibrinogen, ATPlite luminescence | 93,000 compounds, 0.07% hits;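 active means 10 µM primary screen giving 50% or more activity, confirmed by 40% or more on retest at that dose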
CYP2C19 inhib: inhibitors of human CYP2C19; 96,000 compounds, 21% hits; inhibition, % at 5 µM; AID 778; CYP2C19 Supersomes, luciferin-H EGE luminescence, 30 min; P33261;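 active means CYP2C19 inhibition above a set limit at 5 µM in the primary screen, cut at about 50% in these data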;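 further: plate controls were negative control wells for no effect and 2.5 mM tranylcypromine positive control for full effect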
CD11b adhes inh: CD11b/CD18-fibrinogen binding inhibition | P05107+P11215 | K562 CD11b/CD18 adhesion to fibrinogen, ATPlite luminescence; Mn2+ added to activate the integrin | inhibition, % at 10 µM | 93,000 compounds, 0.54% hits | AID 1497;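 active means primary inhibition of 50% or more at 10 µM, then 40% or more on retest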
* hit, by the source's call; / = no result shown.

SMILES	CYP2C9 act	CYP2C19 act	CYP2C9 inh	Mac1 fbg enh	CYP2C19 inhib	CD11b adhes inh
COc1ccc(C(=O)COC(=O)CSCc2c(C)noc2C)cc1OC	0.7	0.4	34	-5	64*	-6
COc1ccc(C(=O)COC(=O)[C@H](C)Nc2ccc(C(F)(F)F)cc2[N+](=O)[O-])cc1	0.2	0.7	75*	41	29	-22
Cc1ccnc(Sc2ccc([N+](=O)[O-])cc2[N+](=O)[O-])n1	1	0.2	4	-2	77*	5
Cc1ccc(-c2nn3c(C)nnc3s2)cc1NC(=O)c1ccc(-c2cccc(Cl)c2)o1	0.5	0.6	47	88*	42	-15
COc1ccc(-c2c(C)nn3c(N4CCN(Cc5ccccc5)CC4)cc(C)nc23)cc1OC	0.2	0.3	85*	2	68*	23
Nc1c(C(=O)OCC2CCCO2)c2nc3ccccc3nc2n1-c1ccc2c(c1)OCCO2 (centres undefined)	0.4	0.5	59*	12	54*	-13
O=C1CC(O)(C(F)(F)F)Oc2c1ccc1ccccc21 (centres undefined)	0	0.2	96*	-7	84*	90*
CCCCC(=O)Nc1ccc(C(=O)NNC(=O)c2ccccc2Br)cc1	1	1.2	2	/	-15	/
CCCc1cc2c(cc1NC(=O)c1ccc(C)cc1)OCO2	0.6	0	41	/	98*	/
CCOc1ccc2c(c1)C(C)=CC(C)(C)N2C(=O)Nc1ccccc1	0.6	0.4	40	1	61*	-23
Cc1ccc(S(=O)(=O)NC(CC(C)C)C(=O)NCc2ccco2)cc1 (centres undefined)	0.4	0.5	56*	-2	54*	-6
CCC(=O)N1c2ccccc2NC2=C(C(=O)CCC2)C1c1ccc(N(C)C)cc1 (centres undefined)	1	1.1	-2	0	-5	5
COc1cccc(NC(=O)Cc2c(C(=O)O)[nH]c3ccccc23)c1	0.9	0.9	14	/	14	/
c1ccc2c(CSCCc3ccncc3)cccc2c1	0.1	0	94*	/	97*	/
O=C(NCc1ccco1)c1ccccc1NS(=O)(=O)c1ccc(Cl)s1	0	1.2	97*	-8	-17	98*
C=CCNc1cc(C(F)(F)F)nc(-c2ccccn2)n1	0.9	1	10	/	-3	/
Cc1cc(C(=O)CN2C(=O)NC3(CCCc4ccccc43)C2=O)c(C)n1Cc1cccs1 (centres undefined)	0.6	1	44	-3	1	-3
COc1ccc(OCC(=O)NNC(=O)c2cccc(S(=O)(=O)N(C)C)c2)cc1	/	/	/	-1	/	-10
COc1ccc(/C=C2\CCc3ccccc3C2=O)cc1Cn1cccn1	0.5	0.2	49	-1	78*	9
CC(=O)Nc1nc(C2COc3ccccc3O2)cs1 (centres undefined)	0.7	0.6	31	0	39	-44
COC(=O)C1=C(N)Oc2cc(C)n(C)c(=O)c2C1c1ccc(Cl)c(Cl)c1 (centres undefined)	0.7	1.1	32	1	-8	-9
CC(C)OC(=O)c1c(F)c(F)c(N2CCOCC2)c(F)c1F	1	0.5	-2	2	51*	-1
O=C(c1ccccc1)N1CCN(c2ncnc3sc4c(c23)CCC4)CC1	0.2	0.1	83*	-10	92*	51*
COc1cc(CN/C(C)=C(\C#N)C(N)=O)cc(OC)c1OC	0.5	0.3	51*	5	67*	-37
CN1CCN(c2nc(NCCOC34CC5CC(CC(C5)C3)C4)nc(OCC(F)(F)F)n2)CC1	1	0.6	-2	/	39	/
SMILES	CYP2C9 act	CYP2C19 act	CYP2C9 inh	Mac1 fbg enh	CYP2C19 inhib	CD11b adhes inh
O=C(NC1=NCCS1)C1COc2ccccc2O1 (centres undefined)	0.8	0.9	23	/	8	/
COc1ccc(CNC(=O)CCCOc2cc(=O)n(C)c3ccccc23)cc1	0.2	0.1	78*	-1	92*	-37
CCCCC(=O)Nc1cccc(-c2nn3c(C)nnc3s2)c1	0.8	0.9	17	1	14	3
COc1cc2c(cc1OC)C(c1ccc(-c3ccccc3Cl)o1)=NCC2	0.4	0.7	62*	1	32	9
CC(=O)N1CCN=C1SCc1cccc(C(F)(F)F)c1	0.8	0.6	16	-3	42	-30
COC(=O)c1ccccc1NC(=S)NC(NC(=O)c1ccco1)C(Cl)(Cl)Cl (centres undefined)	0.1	0.6	88*	/	42	/
N#C/C(=C1/CCCCCN1)c1nc2ccccc2s1	1	1	3	-4	-5	-4
COc1ccc(S(=O)(=O)Nc2ccc(CC#N)cc2)cc1	0.2	0	85*	-1	100*	4
Cc1ccc(C(C(=O)NCc2ccco2)N(C(=O)CNC(=O)c2cccs2)c2ccc(C)cc2)cc1 (centres undefined)	1.1	1.1	-6	/	-6	/
N#C/C(=C\c1ccco1)C(=O)Nc1cccc2ncccc12	/	/	/	1	/	-2
O=C(C/C=N/OCc1c(Cl)cccc1Cl)c1ccc(Cl)cc1	0.9	0.8	10	-4	17	22
Cc1ccc(NC(=O)Nc2nc(-c3ccc(C)s3)cs2)cc1	0.8	0.8	25	/	18	/
O=C(Oc1ccc(Br)cc1C(=S)N1CCCCC1)c1cc([N+](=O)[O-])cc([N+](=O)[O-])c1	1	0.4	0	-2	62*	2
Nn1c(SCC(=O)NC2CCCc3ccccc32)nnc1-c1cccs1 (centres undefined)	0.5	0.6	48	-5	40	-3
Cc1ccc(C(=O)O)cc1S(=O)(=O)N1CCC(C(=O)O)CC1	1.3	1.2	-25	0	-18	4
CCc1ccc(N2C(=O)/C(=C/c3cccs3)N(CC(=O)OC)C2=S)cc1	0.6	0.8	42	/	22	/
O=C(N[C@@H](Cc1ccccc1)C(=O)NC1CCCCCC1)c1ccco1	0.8	0.9	20	-3	10	-3
COc1cc(CSc2nnnn2-c2ccc(C)cc2)cc(OC)c1OC	0.4	0.7	64*	-6	34	97
CCOC(=O)N1CCC(n2c(SCC(=O)N3CCC(C)CC3)nc3ccccc3c2=O)CC1	0.4	0.4	60*	-3	57*	9
CC1Cc2nc(SCC(=O)NC3CCCCC3)n(C)c(=O)c2S1 (centres undefined)	0.9	0.8	14	1	23	-11
O=C(NC1CCCCCC1)C1c2ccccc2C(=O)N1Cc1cccnc1 (centres undefined)	1	0.5	2	-6	52*	-7
CCN(CCCNC(=O)C1CCN(S(=O)(=O)c2cnc[nH]2)CC1)c1cccc(C)c1	0.1	0.2	88*	-6	78*	-7
COc1ccc(C(C(=O)NC2CCCC2)N(Cc2ccc(C)cc2)C(=O)c2ccn[nH]2)cc1OC (centres undefined)	0.8	0.9	20	/	13	/
Cc1nn(CC(O)Cn2cnc3c2c(=O)n(C)c(=O)n3C)c(C)c1Br (centres undefined)	1	1	2	-4	3	8
